Consider 13 compounds from PubChem BioAssay (NCI).

Compounds without any hit were thinned out: in the full panel of roughly 83,000, 20% have a hit.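 In brief: 96-well plates, 48 h treatment, single concentration, percent growth endpoint.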 Values without a mark were called inactive. Calls of active or inactive are those of the source. How the source made its calls: active means growth percent below 10; inactive means the rest.

Some test systems named below: NCI-H23 lung; NCI-H226 lung; NCI-H322M lung; HOP-62 NSCLC; NCI-H460 lung; HOP-92 NSCLC; NCI-H522 lung; A549/ATCC NSCLC; 786-0 renal; COLO 205 colon.
Experiment in all cases: NCI-60 one-dose screen, 48 h (100 = growth as untreated, 0 = no growth, -100 = all killed)
Settings in all cases: 10 µM unless noted

Take `COc1cc2ncnc(Nc3ccc(Oc4ccnc(C)c4)c(C)c3)c2cc1NC(=O)CC1CCSS1` (stereo not given): the growth in the experiment on NCI-H23 lung was -49.5% (active); in the experiment with NCI-H226 lung, 25.8%; with NCI-H322M lung, -49.6% (active); with HOP-62 NSCLC it was -50.7% (active); in the experiment with NCI-H460 lung, -53.1% (active); with HOP-92 NSCLC, 62.6%. Further, the growth in the experiment on NCI-H522 lung was -57.6% (active); in the experiment on A549/ATCC NSCLC, -63.8% (active); with 786-0 renal, 52.5%; with COLO 205 colon, -81.1% (active).
With `Cn1cccc1/C=C1/SC(=S)N(CCc2ccc(O)cc2)C1=O`, the growth with NCI-H23 lung is 79.5%; in the experiment with NCI-H226 lung, 87.8%; in the experiment on NCI-H322M lung it was 87.3%; with HOP-62 NSCLC it was 56.3%; with NCI-H460 lung, 33.6%; in the experiment on HOP-92 NSCLC, 88.3%. The growth was 47.8% in the experiment with NCI-H522 lung, 61.5% in the experiment on A549/ATCC NSCLC, 64.4% in the experiment with 786-0 renal and 103% in the experiment with COLO 205 colon.
For `CC(C)(C)CC(C)(C)c1ccc(OCCOCC[N+](C)(C)CC(=O)[O-])cc1`, the growth was 108% in the experiment on NCI-H23 lung; 105% with NCI-H226 lung; 111% in the experiment with NCI-H322M lung; 106% with HOP-62 NSCLC; 110% with NCI-H460 lung; 105% in the experiment on HOP-92 NSCLC. The growth with NCI-H522 lung was 103%; with A549/ATCC NSCLC, 101%; in the experiment on 786-0 renal, 106%; with COLO 205 colon, 105%.
Turning to `Cc1ccc(-c2ccc(Nc3ccccc3)nn2)cc1S(N)(=O)=O`, the growth with NCI-H23 lung is 96.2%; with NCI-H226 lung, 99.2%; in the experiment with NCI-H322M lung, 108%; with HOP-62 NSCLC, 107%; in the experiment with NCI-H460 lung, 82.9%; in the experiment with HOP-92 NSCLC it was 98.9%. The growth was 96.1% in the experiment with NCI-H522 lung, 79.4% in the experiment on A549/ATCC NSCLC, 103% in the experiment with 786-0 renal and 96% with COLO 205 colon.
In the case of `OCCNc1nc(Nc2ccc(Cl)c(Cl)c2)nc2ccccc12`, the growth with NCI-H23 lung was 54.5%; in the experiment with NCI-H226 lung, 61.7%; in the experiment on NCI-H322M lung it was 71%; with HOP-62 NSCLC, 49.1%; with NCI-H460 lung, 33.3%; with HOP-92 NSCLC it was 27.4%. For the same compound, the growth with NCI-H522 lung is 62%; in the experiment with A549/ATCC NSCLC, 37%; with 786-0 renal, 62%; with COLO 205 colon, -21.7% (active).
Turning to `CCC(c1ccc(OC)cc1)C(CC)c1ccc(O)c(CN2CCCCC2)c1` (stereo not given), the growth in the experiment with NCI-H23 lung was 63.5%; in the experiment on NCI-H226 lung, 70%; in the experiment with NCI-H322M lung, 70.7%; in the experiment on HOP-62 NSCLC, 95.5%; in the experiment on NCI-H460 lung it was 77.1%; with HOP-92 NSCLC, 52.2%. In addition, the growth is 72.3% with NCI-H522 lung, 84% in the experiment on A549/ATCC NSCLC, 59.5% in the experiment with 786-0 renal and -12.9% (active) in the experiment with COLO 205 colon.
Take `CCOC(=O)C/C(=C\c1ccccc1)C(C)=O`: the growth is 104% with NCI-H23 lung; 98.7% with NCI-H226 lung; 114% with NCI-H322M lung; 73.4% in the experiment on HOP-62 NSCLC; 112% in the experiment with NCI-H460 lung; 92.2% in the experiment with HOP-92 NSCLC. Also, the growth was 76.7% with NCI-H522 lung, 67.4% in the experiment with A549/ATCC NSCLC, 101% with 786-0 renal and 102% in the experiment with COLO 205 colon.
As for `COc1cc(-c2cc(-c3nc4ccccc4[nH]3)[nH]n2)cc(OC)c1OC`, the growth in the experiment with NCI-H23 lung is 41%; in the experiment with NCI-H226 lung, 14.5%; with NCI-H322M lung, 39.5%; with HOP-62 NSCLC, 39.7%; with NCI-H460 lung it was 35.5%; with HOP-92 NSCLC, 52.1%. Moreover, the growth in the experiment with NCI-H522 lung was 37.2%; in the experiment with A549/ATCC NSCLC it was 53.6%; in the experiment with 786-0 renal, 57.6%; in the experiment with COLO 205 colon it was 47.3%.
As for `Oc1cccc2ccc(N/N=C/c3cc(CN4CCCCC4)c(O)c4ncccc34)nc12`, the growth was -10.8% (active) with NCI-H23 lung; -30% (active) in the experiment on NCI-H226 lung; 25.5% in the experiment with NCI-H322M lung; 1.83% (active) with HOP-62 NSCLC; -40.3% (active) in the experiment with NCI-H460 lung; 36.9% in the experiment on HOP-92 NSCLC. Also, the growth with NCI-H522 lung is -16% (active); in the experiment with A549/ATCC NSCLC, -10.3% (active); in the experiment with 786-0 renal, 5.33% (active); in the experiment on COLO 205 colon, 8.41% (active).
For the compound `CCOc1ccc(NC(=O)c2ccccc2-c2ccccc2C(=O)O)cc1`, the growth with NCI-H23 lung is 109%; with NCI-H226 lung, 104%; in the experiment with NCI-H322M lung it was 106%; in the experiment with HOP-62 NSCLC, 106%; in the experiment on NCI-H460 lung, 113%; in the experiment on HOP-92 NSCLC it was 106%. Moreover, the growth in the experiment with NCI-H522 lung is 104%; in the experiment with A549/ATCC NSCLC it was 107%; with 786-0 renal it was 105%; with COLO 205 colon, 113%.
With `Cn1c(=O)c2c(nc(N3CCCC3)n2C)n(C)c1=O`, the growth in the experiment with NCI-H23 lung was 96.4%; with NCI-H226 lung it was 102%; in the experiment with NCI-H322M lung it was 105%; with HOP-62 NSCLC it was 104%; with NCI-H460 lung, 102%; with HOP-92 NSCLC, 90.9%. In addition, the growth in the experiment on NCI-H522 lung was 91.5%; in the experiment on A549/ATCC NSCLC, 85.6%; in the experiment with 786-0 renal, 97%; in the experiment on COLO 205 colon it was 110%.
On to `COc1ccc(NC(=S)N/N=C/c2ccccc2SSCCC(=O)OC[C@H]2O[C@H](O)[C@H](O)[C@@H](O)[C@@H]2O)cc1`, for which the growth was 67.2% with NCI-H23 lung; 88.2% with NCI-H226 lung; 52.5% in the experiment on NCI-H322M lung; 45.8% in the experiment on HOP-62 NSCLC; 26.6% in the experiment with NCI-H460 lung; 104% with HOP-92 NSCLC. In addition, the growth was 58.4% in the experiment with NCI-H522 lung, 55.1% in the experiment on A549/ATCC NSCLC, 89.7% with 786-0 renal and 100% in the experiment on COLO 205 colon.
For the compound `O=S(=O)(NCCNc1cc(-c2cn(-c3ccccc3)nc2-c2cccc(O)c2)ccn1)c1ccc(C(F)(F)F)cc1`, the growth is 41.8% in the experiment on NCI-H23 lung; 57.8% with NCI-H226 lung; 75.3% in the experiment on NCI-H322M lung; -60% (active) in the experiment with HOP-62 NSCLC; 42.3% with NCI-H460 lung; 38.4% with HOP-92 NSCLC. The growth in the experiment on NCI-H522 lung was 55.7%; in the experiment with A549/ATCC NSCLC, 41.6%; in the experiment on 786-0 renal, 35.8%; in the experiment on COLO 205 colon it was -21.4% (active).
